Results published in PubChem BioAssay AID651871 (Sanford-Burnham Center for Chemical Genomics, 2012).

Test system: HL-1
Assay: protection of cardiomyocytes from stress damage, SAR follow-up, cell-based, panel, H9c2 and HL-1, ATP luminescence, set 2 (AID 651871);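 also: cells exposed to stressor for 2 h before ATP readout; reference of the scale not given here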
Settings: H9c2/HL-1 cardiomyocytes, 2-deoxyglucose stress, with 2-deoxyglucose
[1] = run 9, at 79 µM (top of the series)

SMILES	activity (protection/inhibition) (run 9, at 19.8 µM (top of the series))	activity (protection/inhibition) (run 9, at 39.5 µM (top of the series))	activity (protection/inhibition) [1]
COc1ccc2c(c1OC)C(=O)N1c3ccccc3C(=O)N(Cc3cccc(Cl)c3Cl)C21 (stereo not given)	50.7%	55.4%	-7.08%
CCOC(=O)c1cccc(NC(=O)CNC(=O)c2cc(-c3cc(OC)c(OC)c(OC)c3)nc3ccccc23)c1	–	–	91.8%
COc1ccc2nc(-c3cc(OC)c(OC)c(OC)c3)cc(C(=O)NCC(=O)Nc3ccc(C(C)=O)cc3)c2c1	–	–	90%
